# Screen size: about 410,000 compounds; about 5,000 (1.2%) were called active. Entries that show only a call come without a potency. Inconclusive results (about 13%) are left out. This is one part of a sample in which actives are shown more often than they occur. Calls come from the whole dose curve; as a rule, active = well fitted inhibition curve with a large enough effect; inconclusive = small, poorly fitted or top-dose-only effect; inactive = no such curve, though single readings can be large or run the other way.
# Assay: qHTS for Inhibitors of TGF-b; note: nearly all actives have a fitted effect of over 65% in size
# Conditions: HepG2 CAGA-GFP TGF-b/SMAD3 reporter, GFP fluorescence, 18 h, TGF-beta stimulated, 500 pg/mL final; series mostly up to 46.1 µM
# Method in brief: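 Read-out: total well GFP (ex488/em500-530) summed from mean per-cell fluorescence. Cells: HEPG2 CAGA-GFP, 1% FBS DMEM, 18 h at 37 degrees C with 500 pg/mL final TGF-beta. Unstimulated wells served as the full-inhibition control; stimulated DMSO wells = 0%.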
# Potency is the fitted concentration of half-maximal effect.
row,Compound,Potency
1,COc1ccc(-c2nc(CN3CCC(C(=O)NCCN(CC(C)C)CC(C)C)CC3)c(C)o2)cc1OC,inactive
2,Cc1ccc(Nc2ccccc2N)cc1,inactive
3,C=CCSc1nsc(NC(=O)Nc2cccc(C(C)=O)c2)n1,3.55 µM (active)
4,O=[N+]([O-])c1cc(S(=O)(=O)N2CCCC2)ccc1NN=C1CCCC1,inactive
5,Cc1ccc(S(=O)(=O)N2CCN(c3nc(-n4cnc5ccccc54)nc4ccccc34)CC2)cc1,inactive
6,COc1ccc2[nH]c3c(c2c1)CCN1C(=O)C(CC(=O)NCCCN(C)C)C[C@H](C(=O)N2CCOCC2)[C@@]31CCC1CCCC1 (stereo partly specified),inactive
7,CCC1=Nc2cc(C(=O)NCCCN3CCOCC3)ccc2Sc2ccc(Br)cc21,inactive
8,Cc1ccc(CN2CCc3nc(N4CCN(C)CC4)ncc3C2)cc1,inactive
9,CCOC(=O)c1c(NC(=O)c2ccc(S(=O)(=O)N(CC)CC)cc2)sc2c1CCCCC2,inactive
10,O=C(Nc1ccc(Cl)cc1)c1cnn2c1NC(=C1CC1)C=C2C(F)F,inactive
11,CSc1ncc(C(=O)NCc2ccccc2Cl)c(C(F)(F)F)n1,inactive
12,CN(C(=O)CCN1C(=O)/C(=C/c2ccccc2F)SC1=S)C1CCS(=O)(=O)C1 (stereo unspecified),inactive
13,CCn1cc(C(=O)N2CCN(c3cc(Cl)ccc3C)CC2)c(=O)c2cc(S(=O)(=O)N3CCCC3)ccc21,inactive
14,Cc1oc2c(c1C(=O)N1CCOCC1)C(=O)c1ccccc1C2=O,4.47 µM (active)
15,CC(=O)c1ccc(NC(=O)Nc2ccc([N+](=O)[O-])cc2C)cc1,inactive
16,Cc1ccc(S(=O)(=O)c2nc(-c3cccs3)oc2NCc2cccnc2)cc1,inactive
17,CCOc1ccc(NC(=S)N2CCCCCC2)cc1,inactive
18,Cc1cccc(C)c1-n1ncc(C(=O)NCCCN2CCCCC2)c1C1CCN(C(=O)OC(C)(C)C)CC1,inactive
19,CCOCCn1ccc2c(OCC(=O)NCc3ccc(C)cc3)cccc2c1=O,inactive
20,Oc1c(C(c2ccccc2Cl)N2CCOCC2)sc2nc(-c3ccco3)nn12 (stereo unspecified),inactive
21,CC1=C(C(=O)N(C)C)CC(CC(=O)NCCc2ccccn2)C(=O)N1CCC1=CCCCC1 (stereo unspecified),inactive
22,COc1ccc(OC)c(NC(=O)/C=C/c2ccc(C)o2)c1,inactive
23,CCOc1ccc(-c2nonc2NC(=O)c2oc3ccc(C)cc3c2C)cc1OCC,inactive
24,COc1ccc(CCNC(=O)c2cn(C)c3ccc(S(=O)(=O)N(C)C4CCCCC4)cc3c2=O)cc1OC,inactive

row,Compound,Potency
1,CCOC(=O)c1c(S(=O)(=O)N2CCCC(C(=O)NCc3cccc(C)c3)C2)c(C)n(C)c1C (stereo unspecified),inactive
2,O=C(CCC(=O)N1CCN(S(=O)(=O)c2ccc(Cl)cc2)CC1)NCc1cccc(C(F)(F)F)c1,7.08 µM (active)
3,CCCOc1ccccc1C1CC(=O)Nc2cc3c(cc21)OCO3 (stereo unspecified),7.08 µM (active)
4,CCOCCc1nn2c(=O)cc(COC(=O)CNC(=O)c3ccc(C(C)(C)C)cc3)nc2s1,inactive
5,CCCN(CCC)C(=O)Cn1c(=O)n(-c2ccc(Cl)cc2)c(=O)c2c3c(sc21)CCCCC3,inactive
6,COc1ccc(C(=O)COC(=O)CCCC(=O)Nc2cc(C(F)(F)F)ccc2Cl)cc1,inactive
7,CCOC(=O)c1c(NC(=O)c2cc(CC)on2)sc(C(C)=O)c1C,inactive
8,CS(=O)c1ccc(/C=C2\C=Cc3ccccc32)cc1 (stereo unspecified),inactive
9,O=C(CSc1cccc2cccnc12)N/N=C/c1cccnc1,4.47 µM (active)
10,O=C(CN1C(=O)COc2ccc(S(=O)(=O)N3CCOCC3)cc21)N1CCN(c2cccc(Cl)c2)CC1,inactive
11,CC(=O)c1ccc(NC(c2ccc(F)cc2)c2nnc(-c3ccccc3)o2)cc1 (stereo unspecified),inactive
12,CCNS(=O)(=O)c1ccc(NC(=O)Nc2cccc(C(F)(F)F)c2)cc1,12.6 µM (active)
13,COc1cc(NC(=O)c2[nH]cnc2C(N)=O)cc(C(=O)Nc2cccc(C(F)(F)F)c2)c1,4.47 µM (active)
14,CC1CC(C)CN(C(=O)C2CC(=O)N(c3ccc(F)cc3)C2)C1 (stereo unspecified),inactive
15,CCOc1ccc(CNC(=O)c2ccc(CS(=O)c3ccccc3)o2)cc1 (stereo unspecified),inactive
16,O=C(c1snnc1-c1ccccc1)N1CCOCC1,inactive
17,CCCn1ccc2c(OCC(=O)NCc3ccc(F)cc3)cccc2c1=O,inactive
18,Cc1ccc(-c2cnc(C3CC3)o2)cc1S(=O)(=O)Nc1cccc(C)c1C,inactive
19,CCOC(=O)CCC(NC(=O)c1ccc(CNc2nc3cc(C(F)(F)F)ccc3nc2C(=O)OCC)cc1)C(=O)OCC (stereo unspecified),inactive
20,Cc1ccc(CN2CCC(CNC(=O)c3cnn(-c4ccc(C)cc4)c3C3CCN(C(=O)OC(C)(C)C)CC3)CC2)cc1,inactive
21,Cc1nnsc1C(=O)N/N=C/c1cccc(C(F)(F)F)c1,inactive
22,Cc1cc(Nc2cccc(C(F)(F)F)c2)nc2ccc(NC(=O)c3ccc(=O)[nH]c3)cc12,inactive
23,O=C(c1ccco1)N(Cc1cccs1)c1ccc(O)cc1,inactive
24,CCOc1ccc(Cl)cc1-c1cc(C(=O)NCc2cccs2)[nH]n1,inactive

row,Compound,Potency
1,CC(C)CCNC(=O)CSc1nc2ccccc2nc1Cc1ccc(Cl)cc1,inactive
2,Cc1cc2c(C)nc(N/N=C/c3ccccc3)nc2o1,inactive
3,CSc1n[nH]c(-c2ccco2)n1,inactive
4,COc1c(Cl)cc(C(=O)N(Cc2ccccc2F)C2CCS(=O)(=O)C2)cc1Cl (stereo unspecified),inactive
5,CCOc1ccc(N(CC)C(=O)c2noc3c2COc2ccc(C)cc2-3)cc1,inactive
6,CCOC(=O)c1cc(-c2ccccc2)n(-c2cccc(C(=O)Nc3cc(OC)cc(OC)c3)c2)c1C,inactive
7,CCOC(=O)c1cnc2c(C)cc(Cl)cc2c1NCCc1ccc(OC)c(OC)c1,inactive
8,COc1ccc(/C=C/c2nnc(NC(=O)C(C)C)s2)cc1,inactive
9,COc1ccc(-c2onc(C)c2C)cc1S(=O)(=O)NCC1CCN(Cc2cccc(F)c2)CC1,8.91 µM (active)
10,Cc1oc(-c2ccccc2)nc1Cn1c(SCc2cccc(C(F)(F)F)c2)nc2cccnc21,15.8 µM (active)
11,O=C(CSc1c2c(nc3ccc(Cl)cc13)CCCC2)NCc1ccco1,inactive
12,Cc1ccc(NC(=O)CSc2cccc3cccnc23)c(C)c1,14.1 µM (active)
13,CC(C)(C)SCCNC(=O)c1cccc([N+](=O)[O-])c1,inactive
14,O=C(N/N=C\c1cccnc1)c1cc(-c2ccccc2)nc2c(Cl)cccc12,inactive
15,CCN(CC)S(=O)(=O)c1ccc(N2CCCC2)c(NC(=O)c2ccc([N+](=O)[O-])o2)c1,11.2 µM (active)
16,Cc1ccccc1CNC(=O)c1ccc(NC(=O)N2CCCCc3ccccc32)cc1,inactive
17,NC(c1csc(NC(=O)Nc2cccc(C(F)(F)F)c2)n1)C1CCCCC1 (stereo unspecified),6.31 µM (active)
18,Cc1ccc(-n2ncc3c(NCCCn4ccnc4)ncnc32)cc1Cl,inactive
19,COc1ccccc1Cc1c(-c2ccc(Cl)cc2)nc2ccc(Cl)cn12,inactive
20,CN(C)c1ccc(C=Nc2ccc(/C=C/c3ccnc4ccccc34)cc2)cc1,inactive
21,O=C(CSc1ncc(S(=O)(=O)c2ccc(Br)cc2)c(=O)[nH]1)Nc1ccc2c(c1)OCCO2,inactive
22,Cc1ccccc1C(=O)N(Cc1ccc(N(C)C)cc1)CC1CCCO1 (stereo unspecified),inactive
23,CCOC(=O)C[C@H]1c2ccc(C(F)(F)F)cc2S(=O)(=O)N1c1ccccc1,14.1 µM (active)
24,Cc1nc2c(OCc3ccc(Cl)cc3Cl)cccn2c1N(C)CC1CC1,11.2 µM (active)

row,Compound,Potency
1,Cc1ccc(S(=O)(=O)/N=C2\C=C(NS(=O)(=O)c3ccc(C)cc3)C(=O)c3ccccc32)cc1,11.2 µM (active)
2,CCCNC(=O)C1CCN(c2nc3ccc(C)cc3[nH]2)CC1,inactive
3,COc1ccc(-c2cc(NC=O)c3ncc(-c4cccc(C(=O)N(C)C)c4)n3c2)c(OC)c1,inactive
4,CN(C)c1ccc(/C=c2\[nH]c(=O)/c(=C/c3ccc(N(C)C)cc3)[nH]c2=O)cc1,inactive
5,COc1cc(C2c3c(oc4ccccc4c3=O)C(=O)N2c2nc(C)c(C)s2)ccc1O (stereo unspecified),inactive
6,COc1ccccc1-c1cc(C(F)(F)F)nc(S(=O)(=O)CCCC(=O)Nc2cc(C)ccc2O)n1,inactive
7,COc1ccc(OC)c(NC(=O)C2CCN(S(=O)(=O)c3ccc(C)cc3)CC2)c1,inactive
8,OC(CBr)CN1CCCCC1 (stereo unspecified),inactive
9,CN1C[C@@H](CO)O[C@@H](n2cnc3c(N4CCN(CCO)CC4)ncnc32)C1,inactive
10,O=C(Nc1cccc(NC(=O)c2ccccc2[N+](=O)[O-])c1)c1ccccc1Cl,inactive
11,Cc1oc2ccc(O)c(CN3CCC(C)CC3)c2c1C(=O)Nc1ccccc1,inactive
12,Cn1nc(-c2ccccc2)c(-c2ccccc2)c(C(=O)Nc2ccc(S(N)(=O)=O)cc2)c1=O,inactive
13,CN(c1ccccc1)S(=O)(=O)c1cc(C(=O)OCC(=O)N2CCN(C(=O)c3ccco3)CC2)ccc1Cl,10 µM (active)
14,Cc1ccc(CNC(=O)CSc2c3c(nc4cc(Cl)ccc24)CCCC3)cc1,inactive
15,CC(NC(=O)c1cc(Sc2ccc(F)cc2F)nc2ccccc12)c1ccccc1 (stereo unspecified),inactive
16,COC(=O)c1ccc(NC(=O)CSc2n[nH]c(-c3ccccc3)n2)cc1,inactive
17,Cc1nnc(SCc2cc(=O)c3cc(F)ccc3[nH]2)n1C,inactive
18,CC1CC(C)CN(C/C=C/c2ccccc2[N+](=O)[O-])C1 (stereo unspecified),inactive
19,CCOC(=O)c1c(C)oc2cc(Sc3ccccc3)c(O)c(O)c12,10 µM (active)
20,Cc1ccccc1CS(=O)(=O)CC1Nc2ccc(C(=O)NCc3ccc(Cl)cc3)cc2NC1=O (stereo unspecified),inactive
21,CCOc1ccc(CCN2C(=S)N([C@@H](CC(C)C)CN3CCC[C@@H]3CN3C(=S)NC[C@@H]3Cc3ccc(O)cc3)C[C@@H]2Cc2ccc(O)cc2)cc1,11.2 µM (active)
22,Cc1nc2c(OCc3cccc(Cl)c3)cccn2c1N(C)CC1CC1,inactive
23,CCOC(=O)c1c(C)[nH]c(CCC(=O)Nc2ccc(OC)c(OC)c2)c1C,inactive
24,Cc1ccc(Cl)cc1N(C)C(=O)Cn1nc(Cc2cccnc2)c2ccccc2c1=O,12.6 µM (active)
